USP28 block: inhibitors of human USP28 deubiquitinase; 3% of 47,000 active; inhibition, % at 25 µM; purified USP28, Ub-rhodamine cleavage fluorescence, 30 min; Ubiquitin carboxyl-terminal hydrolase 28 (Homo sapiens), Q96RU2; AID 1645857, 2021
USP17 block: inhibitors of human USP17 deubiquitinase. Ubiquitin carboxyl-terminal hydrolase 17-like protein 5 (Homo sapiens), A8MUK1. purified USP17, Ub-rhodamine cleavage fluorescence, 3 h. inhibition, % at 50 µM. 6.5% of 47,000 active. AID 1645855, 2021
USP30 inh: inhibitors of human USP30 deubiquitinase. Ubiquitin carboxyl-terminal hydrolase 30 (Homo sapiens), Q70CQ3. purified USP30, Ub-rhodamine cleavage fluorescence. inhibition, % at 25 µM. 5.3% of 47,000 active
Target sequence (Q70CQ3 whole entry, looked up): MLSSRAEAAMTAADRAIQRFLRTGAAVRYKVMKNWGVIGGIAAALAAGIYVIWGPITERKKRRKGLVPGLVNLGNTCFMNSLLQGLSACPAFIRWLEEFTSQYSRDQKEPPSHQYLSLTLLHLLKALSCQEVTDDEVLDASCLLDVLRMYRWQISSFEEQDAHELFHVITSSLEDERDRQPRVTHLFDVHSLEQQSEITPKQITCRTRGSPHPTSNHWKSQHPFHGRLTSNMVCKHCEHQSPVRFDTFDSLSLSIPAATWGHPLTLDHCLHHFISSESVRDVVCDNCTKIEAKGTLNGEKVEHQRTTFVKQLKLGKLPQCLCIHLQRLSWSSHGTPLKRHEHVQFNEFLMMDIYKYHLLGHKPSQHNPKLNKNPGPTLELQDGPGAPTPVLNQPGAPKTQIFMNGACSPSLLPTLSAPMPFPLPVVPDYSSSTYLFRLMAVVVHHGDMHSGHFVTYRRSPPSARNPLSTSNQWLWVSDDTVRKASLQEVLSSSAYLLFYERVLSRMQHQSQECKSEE
The depositor's hits bear a star; i = inactive; . = no result given. This is a sample that favours compounds with a hit; in the whole collection about 11% have one here. Rule as the data show it: active = inhibition above about 30%; inactive = the rest.

SMILES | USP28 block | USP17 block | USP30 inh
O=C(C1CCN(c2nc3ccc(-c4cccnc4)nc3s2)CC1)N1CCCC1 | -4.2 | -1.8 | -2.2
CCC(=O)c1c[nH]c(C(=O)NCCCn2ccnc2)c1 | -9.3 | -12.1 | -19.7
Cc1ccccc1NC(=O)Cn1cc(-c2nc(C3CC3)no2)ccc1=O | -3.3 | 13.2 | 70.5*
O=C(CN1C(=O)CC(c2ccc(F)cc2)=Nc2ccccc21)Nc1ccccc1 | 26.8 | 37.8* | 21.4
Cc1cc(NC(=O)COc2ccc3oc4ccccc4c3c2)no1 | 5.0 | 78.4* | 21.1
Cn1cc(CN2CCc3nc(-c4ccccn4)[nH]c(=O)c3C2)cn1 | -21.3 | -39.8 | -17.3
CN1CCC(N2CCC[C@H]2c2nc(-c3ccc(F)cn3)no2)CC1 | -0.8 | -14.7 | -14.1
CCOC(=O)c1c(C)oc2nc(CSc3ccccc3)[nH]c(=O)c12 | 61.5* | 12.3 | -4.1
Cc1ccccc1NC(=NS(=O)(=O)c1ccccc1)c1ccc(Cl)cc1 | 43.7* | 5.2 | 8.4
Cc1cc(C)n(-c2ccc(C(=O)Nc3cccc(S(=O)(=O)N4CCCC4)c3)cc2)n1 | 69.4* | 28.8 | 74.2*
COc1ccc(NC(=O)c2oc(=O)c3ccccc3c2-c2ccccc2)cc1 | -8.8 | -0.1 | 3.4
Cc1ccc(Cn2cc(C(=O)Nc3ccccc3C(N)=O)ccc2=O)cc1 | 17.5 | 29.2 | 24.1
Cn1c(=O)c2c(nc(CN3CCN(c4ccccc4)CC3)n2CCN2CCOCC2)n(C)c1=O | -1.7 | -5.5 | -2.7
O=C(Nc1cccc2cccnc12)c1nnn(-c2ccccc2)n1 | 0.1 | 43.8* | 17.7
Cc1cncc(C2CCN(C(=O)c3cc(C(C)(C)C)[nH]n3)CC2)n1 | 8.0 | 1.6 | 1.5
CCOC(=O)C=C1CCN(c2ccc([N+](=O)[O-])cc2)CC1 | -15.8 | 0.3 | -24.5
O=C(c1nnn(Cc2ccc(Cl)cc2)c1-n1cccc1)N1CCSCC1 | 36.1* | 6.7 | 6.5
N#Cc1ccccc1OCC(=O)NC1CCCc2ccccc21 (stereo not drawn) | -8.6 | -9.4 | 0.8
CCOc1ccc(CCNC(=O)C2CCN(S(=O)(=O)c3cccc4cccnc34)CC2)cc1OCC | 0.6 | -3.1 | -14.1
COc1ccc(S(=O)(=O)N2CCCC2)cc1C(=O)NCc1ccc2c(c1)OCO2 | 34.8* | 4.8 | 25.2
CSCCC(Nc1nc(Cc2ccccc2)nc2sc3c(c12)CCCC3)C(=O)O (stereo not drawn) | 26.1 | 24.2 | 19.6
O=C(NCc1ccc2c(c1)OCO2)[C@@H]1Cc2c([nH]c3ccccc23)C2c3ccccc3C(=O)N21 (stereo partly drawn) | -12.8 | 1.2 | -73.0
COc1cc(NC(=O)C2Cc3ccccc3CN2C(=O)c2ccco2)cc(OC)c1OC (stereo not drawn) | -5.6 | -4.7 | -33.6
CC(NCCc1ccc(Cl)cc1)c1nc2scc(-c3ccccc3)c2c(=O)[nH]1 (stereo not drawn) | -3.7 | 35.0* | -24.4
O=S1(=O)CCN(Cc2ccccc2)c2c(F)nc(N3CCCCC3)c(F)c21 | -9.2 | 53.5* | -21.6
SMILES | USP28 block | USP17 block | USP30 inh
O=C(COC(=O)c1oc2ccccc2c1COc1ccccc1)Nc1ccc2c(c1)OCO2 | -92.9 | -23.5 | -312.5
O=C(COc1ccc(F)cc1)NCc1csc(-c2ccccc2)n1 | -0.9 | 16.5 | -0.2
CSc1ccccc1NC(=O)N1CCC2(CC1)NC(=O)C(CC(C)C)NC2=O (stereo not drawn) | -1.8 | -4.8 | -0.7
CC(=O)c1ccc(NC(=O)c2ccc(N3CCCCS3(=O)=O)cc2Cl)cc1 | 24.7 | 51.6* | 4.0
Cc1noc(-c2cc(=O)n(CC(=O)NCc3ccccc3Cl)c3ccccc23)n1 | -13.8 | -3.0 | -18.3
COc1ccc(-n2c(C)cc(C(=O)CSc3nncn3-c3ccccc3OC)c2C)cc1 | 30.5* | 33.6* | 1.5
C=C[C@@]1(C)CC[C@H]2C(=CC[C@@H]3[C@]2(C)C[C@@H](O)[C@H](O)[C@]3(C)CO[C@@H]2O[C@H](CO)[C@@H](O)[C@@H](O)[C@@H]2O)C1 | -7.1 | -19.7 | -10.2
O=C(Nc1ccc(F)cc1F)c1ccc(-c2nc(-c3ccc(F)cc3)cs2)cc1 | 3.4 | 3.2 | 1.9
c1cncc(-c2nc(Nc3ccc4c(c3)OCCCO4)c3ccccc3n2)c1 | 6.1 | 40.1* | -13.6
Cc1cccc(NC(=O)CC2C(=O)N(Cc3cccnc3)c3nc4ccccc4n32)c1 (stereo not drawn) | -14.2 | -16.1 | -6.8
CC(C)(C)NC(=O)N1CCCN(C2CCN(Cc3ccccc3)C2=O)CC1 (stereo not drawn) | 9.6 | 6.7 | 5.9
CCc1nc(SCC(=O)NC2CCCCC2)c2oc3ccccc3c2n1 | -7.0 | -0.3 | 6.4
COc1ccccc1CN1C(=O)c2ccccc2CC1(C)C(=O)NC1CCC(C)CC1 (stereo not drawn) | -16.0 | . | -3.7
Cc1cccc(OCC(=O)Nc2ccc3nc(C)sc3c2)c1 | -26.9 | -37.2 | -341.7
CCOc1ccc(C2CC(=O)Nc3c2sc(C(=O)O)c3-c2ccc(OC)cc2)cc1 (stereo not drawn) | 6.2 | 2.2 | 4.3
CC(C)CC(=O)N1CCN(C2CCN(Cc3ccccc3)CC2)CC1 | -6.3 | -2.0 | -2.0
O=C(NCc1ccc(S(=O)(=O)N2CCCCCC2)s1)c1ccco1 | -9.7 | -1.1 | -27.1
CCn1c(CC(=O)Nc2ccc(C)cc2)nnc1SCC(=O)c1ccccc1 | 0.8 | 11.0 | 12.7
Cn1c(=O)n(CCc2ccccc2)c(=O)c2c1nc1n2CCN1c1ccc(F)cc1 | 7.3 | 3.3 | 10.4
CS(=O)(=O)N1CCCc2cc(C(=O)NCc3ccc4c(c3)OCO4)ccc21 | 14.0 | -3.9 | 3.2
Cn1nnc2cc(C(=O)NCc3ccc(F)cc3)ccc21 | -0.5 | -5.2 | -12.2
Cc1cccc(OCC(=O)NCC2(N3CCOCC3)CCCCC2)c1 | -11.2 | -7.4 | 2.3
Cc1ccc(CN2CC(=O)N3Cc4[nH]c5ccccc5c4C[C@@H]3C2=O)cc1 | -1.7 | -2.3 | -9.7
COc1cccc(COC(=O)C2=CN(C)S(=O)(=O)N=C2C)c1 | -229.8 | -156.6 | i
COC(=O)c1c(OC)cc2c(c1C)Oc1c(Cl)c(O)c(Cl)c(C)c1C(=O)O2 | 21.2 | 15.9 | 30.5*
SMILES | USP28 block | USP17 block | USP30 inh
O=C(Cn1ccc2ccc(Br)cc21)NCc1ccc2c(c1)OCO2 | -15.5 | -26.1 | -38.4
Cc1ccc(C)c(C(=O)NCc2noc(C3CCCC3)n2)c1 | 0.4 | 0.1 | -6.7
O=C(COc1ccccc1-c1nnc(-c2ccccc2)o1)NCCCc1ccccc1 | 11.5 | 8.9 | 34.8*
Cn1c(=O)c2ccc(C3CCCCN3Cc3cccnc3)nc2n(C)c1=O (stereo not drawn) | 1.1 | 0.1 | -9.7
CCOc1ccc(-n2c(C)c(C)c3c2ncn2nc(-c4ccccn4)nc32)cc1 | 5.8 | 2.6 | 9.5
CC1=C(c2ccc(F)cc2)S(=O)(=O)NC1=NCC(=O)Nc1cccc(F)c1 | 16.5 | 40.7* | 57.8*
CCOc1ccc(-n2c(C)c3c(C)nn4cc(-c5ccccc5)cc4c3c2C)cc1 | 8.5 | 30.7* | 31.6*
O=C(NCc1ccccn1)c1nc[nH]c1C(=O)NCc1cc(F)cc(F)c1 | 9.2 | 0.0 | 3.2
Cc1cccnc1C(=O)NC[C@]1(O)C[C@H](c2cccc(F)c2)O[C@H](C)[C@H]1O | 13.0 | 14.1 | 23.0
Cc1ccccc1S(=O)(=O)N=C(Nc1ccccn1)c1ccccc1 | 2.0 | 10.9 | 22.2
CCOc1ccc(NS(=O)(=O)c2ccc(C)c(C(=O)OCC(=O)c3ccc([N+](=O)[O-])cc3)c2)cc1 | 9.5 | 24.2 | 8.7
COc1cc(NC(=O)c2ccc(OCc3ccccc3)cc2)ccc1NC(=O)c1ccco1 | 17.5 | -12.1 | -71.3
Cc1ccccc1NS(=O)(=O)c1cc2[nH]c3c(c2cc1C)C(=O)CCC3 | 57.1* | 58.3* | 68.8*

Compound activity (PubChem BioAssay)
